# According to the supplement of paper PMC6555819:
# Legend:
# Assay in all cases: PBM binding z-score (relative to random genomic background probes); higher = stronger binding; sequences stand for … in GC…GCGATTGACAGCGTAGAATGAAGG
# [1] = system: FXR:RXRa (NR concentration 270 nM, RXRa partner concentration 90 nM)
# Procedure, shortened: (§1)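 Scanned fluorescence from custom Agilent 4×180K protein-binding microarrays was regression-normalized. Binding z-scores use random background probes as reference. Ligand-free nuclear receptor dimers were incubated on the arrays for 1 h and detected with antibodies against each partner (one per run).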
# [2] = system: LXRa:RXRa (NR concentration 270 nM, RXRa partner concentration 90 nM)
# Procedure, shortened: as §1
# [3] = system: LXRa homodimer (NR concentration 270 nM)
# Procedure, shortened: as §1
# [4] = system: LXRb:RXRa (NR concentration 270 nM, RXRa partner concentration 90 nM)
# Procedure, shortened: as §1
# [5] = system: LXRb homodimer (NR concentration 270 nM)
# Procedure, shortened: as §1
# [6] = system: PPARa:RXRa (NR concentration 270 nM, RXRa partner concentration 90 nM)
# Procedure, shortened: as §1
# [7] = system: PPARg:RXRa (NR concentration 180 nM, RXRa partner concentration 90 nM)
# Procedure, shortened: as §1
# [8] = system: PPARg:RXRa 270nM:90nM, anti-RXR (NR concentration 270 nM, RXRa partner concentration 90 nM)
# Procedure, shortened: as §1
# [9] = system: PPARg:RXRa 30nM:10nM, anti-RXR (NR concentration 30 nM, RXRa partner concentration 10 nM)
# Procedure, shortened: as §1
# [10] = system: PPARg:RXRa 90nM:30nM, anti-RXR (NR concentration 90 nM, RXRa partner concentration 30 nM)
# Procedure, shortened: as §1
# [11] = system: PPARg:RXRa DBDmut IVT, anti-RXR (DBD mutation: RXRa K156A/R161A, NR concentration 270 nM, RXRa partner concentration 90 nM)
# Procedure, shortened: as §1
# [12] = system: PPARg:RXRa IVT, anti-PPARg (NR concentration 270 nM, RXRa partner concentration 90 nM)
# Procedure, shortened: as §1
# [13] = system: PPARg DBDmut:RXRa IVT, anti-PPARg (DBD mutation: PPARg1 K132A/R137A, NR concentration 270 nM, RXRa partner concentration 90 nM)
# Procedure, shortened: as §1
# [14] = system: PPARg DBDmut IVT, anti-PPARg (DBD mutation: PPARg1 K132A/R137A, NR concentration 270 nM)
# Procedure, shortened: as §1
# [15] = system: PPARg homodimer (NR concentration 180 nM)
# Procedure, shortened: as §1
# [16] = system: PXR:RXRa (NR concentration 270 nM, RXRa partner concentration 90 nM)
# Procedure, shortened: as §1
# [17] = system: PXR homodimer (NR concentration 270 nM)
# Procedure, shortened: as §1
# [18] = system: RARa:RXR (NR concentration 270 nM, RXRa partner concentration 90 nM)
# Procedure, shortened: as §1
# [19] = system: RARa homodimer (NR concentration 270 nM)
# Procedure, shortened: as §1
# [20] = system: RARb:RXRa (NR concentration 270 nM, RXRa partner concentration 90 nM)
# Procedure, shortened: as §1
Sequence,PBM binding z-score [1],PBM binding z-score [2],PBM binding z-score [3],PBM binding z-score [4],PBM binding z-score [5],PBM binding z-score [6],PBM binding z-score [7],PBM binding z-score [8],PBM binding z-score [9],PBM binding z-score [10],PBM binding z-score [11],PBM binding z-score [12],PBM binding z-score [13],PBM binding z-score [14],PBM binding z-score [15],PBM binding z-score [16],PBM binding z-score [17],PBM binding z-score [18],PBM binding z-score [19],PBM binding z-score [20]
ACTAGCAGGCCAAGGGACACTCAAGATTAGTCCG,-0.455,-0.514,-0.423,-0.897,-0.655,-0.248,1.88,1.99,0.906,1.86,0.487,0.462,-1.43,-0.851,-0.118,-0.905,-0.667,-0.78,-0.11,1.05
TCTATTAGTTGATTAGGGCAACCGTAACAGCGGA,0.375,0.299,0.215,0.508,0.657,1.05,0.178,2.01,3.91,2.77,2.24,1.65,0.987,1.87,0.942,0.413,0.434,0.681,1.18,0.877
GCCGCTAGGTCAGGTTGGTCAGCTAACGGGTACG,1.23,0.593,-0.167,0.545,-0.194,1.41,0.278,0.955,-0.607,0.0187,2.34,1.64,-0.905,-1.32,0.576,0.356,-0.526,0.716,-0.74,3.27
TCTTGTAGATCAATAGAGGCTAAGAAAGTGCGCT,0.509,0.411,-0.573,0.151,-0.421,0.411,-0.238,0.977,2.4,1.84,1.51,0.473,0.414,0.266,0.0391,0.573,0.17,0.468,-0.133,0.203
TAGCCTAGGTCATTGGGCCAGCATAGTACGCATC,3.88,3.2,0.466,1.87,-0.0227,3.46,3.57,3.71,0.617,2.5,2.61,3.89,0.103,-0.682,0.524,1.58,-0.351,2.11,-0.399,3.64
TCATATAGGAAAAAGGTGAAAGTCGGTGTGGTAA,1.37,1.47,-0.216,1.38,-0.0192,2.87,3.05,5.37,5.19,5.73,2.92,1.79,1.1,0.104,1.49,0.859,0.327,1.63,1.43,1.57
ATATGTAGGTTACATCCGGGTCATTTAGGCTATG,2,4.62,1.8,3.3,0.865,4.68,6.01,5.23,2.64,4.38,7.42,7.5,4.18,3.77,3.45,3.45,1.06,3.55,0.824,2.16
TCTTGTAGATCAATAGGAGGTTAAGAAAGATCGA,0.54,1.36,0.474,0.851,0.157,1.36,0.389,1.57,2.93,2.25,1.97,0.955,0.693,0.624,0.344,0.712,0.557,1.04,0.522,0.202
CTACCAAGGTGAACAAGGTCGTTGTTTACTATTC,1.24,1.22,-0.0325,1.85,-0.465,2.46,0.787,1.29,-0.0619,0.702,2.55,2.57,0.468,0.107,0.724,2.78,1.16,2.27,-0.486,2
CCTTACGGGTCAAGGGTATAGCACGGGTGGTACG,5.14,3.24,-0.107,2.59,-0.218,5.12,5.03,5.23,2.3,4.37,1.83,3.8,0.361,-0.594,3.73,2.9,-0.229,4.27,0.518,3.98
TCGAGTAGGTTAGTCGGTGCATTCAGCCAACATA,-0.341,-0.428,-0.522,-0.341,-1.16,0.254,-0.329,0.678,1.05,0.958,1.78,1.93,-0.29,-0.55,0.152,0.147,-0.142,0.0978,0.0806,-0.085
CCTAGTTGGTCAAGGTGACACACGCTATAGGTAC,0.697,0.276,0.273,0.592,0.0749,1.33,1.71,1.93,0.466,1.32,1.63,3.11,0.179,0.257,1.46,0.478,0.557,1.28,1.57,1.86
CAAACTAGATCACAGAGGTCAAAGTCCGTGCGTA,4.82,5.45,6.08,5.22,2.14,5.26,4.26,4.86,2.01,4.09,3.96,4.36,1,1.1,4.38,5.76,2.93,6.13,2.65,4.05
CGTCGAAGGTCAGCAGGTCAGTGAAAGCGACGTG,5.54,3.8,0.42,3.06,-0.433,4.76,4.28,4.81,1.5,2.88,2.98,3.25,-0.047,-1.4,4.2,3.44,0.233,4.8,1.59,5.24
TCGAGTAGATTAGGGGCATTCAGAATGGCGTCGA,-0.41,-0.292,-0.833,0.457,-0.772,0.269,-0.0813,0.334,0.917,0.699,0.671,-0.44,-1.09,-1.25,-0.958,0.158,-0.306,-0.0495,-1.16,0.182
TCTTGTCGATCAGCAGGTTAAGAAAGCTGGCCAA,0.435,0.635,-0.135,0.381,0.00876,0.714,-0.663,1.47,2.63,1.91,1.61,0.358,-0.732,0.173,0.131,0.254,-0.436,0.75,-0.254,0.466
ATCGTAAGGTCGACGAGGTGAGTATACACCGTTT,3.07,1.79,-0.0992,1.66,0.155,3.03,1.36,1.25,0.685,0.918,0.226,1.61,0.856,0.0648,0.926,2.17,0.476,2.39,0.139,3.08
ATATGTAGGTTAGCTGGGGTCTTTCAGACTAGGC,1.74,0.766,0.231,1.6,0.737,2.65,2.84,2.65,0.594,1.91,6.49,5.47,0.793,0.845,0.937,1.68,0.227,0.915,0.444,0.946
CGAACTAGGTCATTGACAGTACAGTGAATAGTAA,4.63,2.68,0.32,2.02,0.232,4.98,7.68,6.38,3.77,5.67,7.66,8.48,3.53,2.28,1.89,1.64,0.291,2.03,0.0313,3.67
AGAACGAGGTTACCAAAGATCAGGGAAACGCTTG,1.56,5.74,-0.119,2.92,-0.342,3.07,2.21,1.99,0.478,1.55,2.75,2.7,0.297,0.837,0.438,1.41,-0.605,1.66,-0.278,2.02
CCAACTGGGCCAAAGGTCATTGATTCCAATGCTC,4.93,4.78,3.93,4.85,0.383,6.66,12.4,10.4,10.8,11.4,5.49,7,0.378,1.89,3.57,5.33,1.49,6.04,0.958,4.35
ATATGTAGGTTGCATCCGGGTCATTCAGGCTATG,1.21,1.43,0.122,1.29,-0.0904,2.76,1.97,1.68,0.362,1.36,4.33,3.93,1.47,0.927,0.466,2.76,1.85,2.73,0.0936,1.4
TCTATTAGTTGAAGGGCAACCTACGAGTCCGTTT,0.82,0.87,0.394,0.789,0.451,0.702,0.121,1.88,3.44,2.53,2.23,0.488,0.411,0.817,1.5,0.858,1.18,0.893,1.08,1.57
CCTGCTAGGTCAATGGTCAGGTAAAGCAGCTCGC,3.13,2.29,-0.153,1.46,-0.313,3.36,4.48,5.09,2.62,4.62,4.38,4.23,0.154,-0.732,1.38,0.832,-0.154,1.93,-0.238,3.81
TCTGCTAGGTCATTTGGTCAGCTAACGAGCTGCC,4.28,3.21,1.04,2.03,1.81,3.19,1.97,3.11,1.64,2.37,3.73,3.88,3.37,1.7,1.5,1.46,-0.592,2.1,-1.02,3.62
GCTAGCAGGCCATTTGGGTCACCCAATGACGGGC,0.339,-0.142,-0.557,0.0231,-1.02,1.67,0.947,0.784,-0.28,0.167,1.07,2.71,-0.843,-0.885,-0.136,0.692,0.0143,1.02,-0.844,1.62
TCAAGTTGGTCAAAGGTCACACACTCGAAATGCG,6.18,5.75,3.72,5.56,1.33,6.41,11.2,9.6,10,10.6,3.5,6.22,1.33,1.21,5.18,5.91,1.87,7.41,2.74,5.12
CGTCCAAGGTCAAGGTCAGGGAAAGAGACTCGAA,7.19,5.97,1.22,4.87,0.963,6.11,6.41,7.28,3.93,5.91,4.11,5.09,0.821,-0.224,4.18,5.28,1.82,5.45,2.88,5.72
